In ChEMBL document CHEMBL1961873, “Compounds: GSK PKIS; Assays: Nanosyn kinase panel” (2012):

Tests used:
[1] = molecular target: T1, Inhibitor of nuclear factor kappa-B kinase subunit epsilon (Homo sapiens) (UniProt Q14164); settings: at 1 µM;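 note: reported values are averaged percent inhibition figures against human IKKε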
T1 sequence (whole entry): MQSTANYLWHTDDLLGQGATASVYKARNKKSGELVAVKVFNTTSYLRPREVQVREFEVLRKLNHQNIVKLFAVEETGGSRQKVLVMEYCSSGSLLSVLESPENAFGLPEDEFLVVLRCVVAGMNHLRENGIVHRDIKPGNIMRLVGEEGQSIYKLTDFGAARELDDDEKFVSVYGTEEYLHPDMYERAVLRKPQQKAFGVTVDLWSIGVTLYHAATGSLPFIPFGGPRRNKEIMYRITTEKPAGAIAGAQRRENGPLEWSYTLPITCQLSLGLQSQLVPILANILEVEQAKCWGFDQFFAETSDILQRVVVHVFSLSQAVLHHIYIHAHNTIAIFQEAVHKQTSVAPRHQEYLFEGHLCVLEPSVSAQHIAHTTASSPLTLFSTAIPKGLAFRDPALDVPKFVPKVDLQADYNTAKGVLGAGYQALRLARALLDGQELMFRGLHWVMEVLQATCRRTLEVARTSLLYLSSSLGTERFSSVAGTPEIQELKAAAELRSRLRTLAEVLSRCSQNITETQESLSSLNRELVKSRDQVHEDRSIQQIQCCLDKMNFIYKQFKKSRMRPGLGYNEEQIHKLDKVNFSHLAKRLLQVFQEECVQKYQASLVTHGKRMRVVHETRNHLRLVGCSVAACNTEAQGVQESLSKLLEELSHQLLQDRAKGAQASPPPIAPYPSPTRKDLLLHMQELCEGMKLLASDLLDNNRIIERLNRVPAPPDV

[2] = molecular target: T2, Serine/threonine-protein kinase Nek1 (Homo sapiens) (UniProt Q96PY6); settings: at 0.1 µM
T2 sequence (whole entry): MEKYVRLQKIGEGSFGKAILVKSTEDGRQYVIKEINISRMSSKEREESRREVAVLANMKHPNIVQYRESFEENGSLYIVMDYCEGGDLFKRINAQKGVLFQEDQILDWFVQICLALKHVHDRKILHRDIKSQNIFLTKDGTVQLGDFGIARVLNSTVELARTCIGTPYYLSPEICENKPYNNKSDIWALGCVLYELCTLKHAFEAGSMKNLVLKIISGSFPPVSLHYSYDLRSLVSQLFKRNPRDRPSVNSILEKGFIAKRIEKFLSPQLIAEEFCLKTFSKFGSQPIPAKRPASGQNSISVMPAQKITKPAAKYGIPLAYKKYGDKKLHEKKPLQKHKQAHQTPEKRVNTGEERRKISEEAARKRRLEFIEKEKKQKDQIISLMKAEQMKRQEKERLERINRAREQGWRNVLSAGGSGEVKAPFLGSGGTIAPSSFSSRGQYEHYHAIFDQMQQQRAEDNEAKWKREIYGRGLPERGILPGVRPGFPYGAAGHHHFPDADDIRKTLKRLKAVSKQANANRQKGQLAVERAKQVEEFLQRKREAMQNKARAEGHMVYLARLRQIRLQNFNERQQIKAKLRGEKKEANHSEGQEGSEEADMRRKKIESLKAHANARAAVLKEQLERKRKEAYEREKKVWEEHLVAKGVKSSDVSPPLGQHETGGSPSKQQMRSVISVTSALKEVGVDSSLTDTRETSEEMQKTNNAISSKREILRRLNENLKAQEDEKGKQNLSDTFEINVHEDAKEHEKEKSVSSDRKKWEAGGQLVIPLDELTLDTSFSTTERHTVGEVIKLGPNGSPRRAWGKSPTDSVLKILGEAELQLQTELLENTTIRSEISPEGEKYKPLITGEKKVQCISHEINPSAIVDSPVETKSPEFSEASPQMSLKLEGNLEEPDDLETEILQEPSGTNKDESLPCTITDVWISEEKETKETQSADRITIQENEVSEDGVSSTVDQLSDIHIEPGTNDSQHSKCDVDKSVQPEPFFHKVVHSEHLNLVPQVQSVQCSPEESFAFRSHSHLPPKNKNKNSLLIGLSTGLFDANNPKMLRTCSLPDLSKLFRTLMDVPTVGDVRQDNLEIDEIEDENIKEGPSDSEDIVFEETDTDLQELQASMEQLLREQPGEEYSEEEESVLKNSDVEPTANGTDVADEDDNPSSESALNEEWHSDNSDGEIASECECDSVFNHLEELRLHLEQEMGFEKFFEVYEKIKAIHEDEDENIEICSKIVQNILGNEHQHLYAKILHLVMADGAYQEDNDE

[3] = molecular target: T2, Serine/threonine-protein kinase Nek1 (Homo sapiens); settings: at 1 µM
[4] = molecular target: T3, Serine/threonine-protein kinase Nek2 (Homo sapiens) (UniProt P51955); settings: at 0.1 µM
T3 sequence (whole entry): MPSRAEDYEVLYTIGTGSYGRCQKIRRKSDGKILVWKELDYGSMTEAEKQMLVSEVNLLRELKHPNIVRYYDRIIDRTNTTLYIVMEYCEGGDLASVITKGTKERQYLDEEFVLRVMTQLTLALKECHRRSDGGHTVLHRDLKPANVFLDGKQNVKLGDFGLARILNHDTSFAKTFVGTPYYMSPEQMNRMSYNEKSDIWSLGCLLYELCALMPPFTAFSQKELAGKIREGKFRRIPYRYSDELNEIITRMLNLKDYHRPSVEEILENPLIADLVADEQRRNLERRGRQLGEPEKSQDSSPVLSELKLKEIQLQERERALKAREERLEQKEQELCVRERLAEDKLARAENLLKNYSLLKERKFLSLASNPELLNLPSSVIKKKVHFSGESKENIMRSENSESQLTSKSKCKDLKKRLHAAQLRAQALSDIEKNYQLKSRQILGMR

[5] = molecular target: T3, Serine/threonine-protein kinase Nek2 (Homo sapiens); settings: at 1 µM
[6] = molecular target: Serine/threonine-protein kinase Nek6 (Homo sapiens) (UniProt Q9HC98); settings: at 0.1 µM
[7] = molecular target: Serine/threonine-protein kinase Nek6 (Homo sapiens) (UniProt Q9HC98); settings: at 1 µM
[8] = molecular target: Serine/threonine-protein kinase Nek7 (Homo sapiens) (UniProt Q8TDX7); settings: at 0.1 µM
[9] = molecular target: Serine/threonine-protein kinase Nek7 (Homo sapiens) (UniProt Q8TDX7); settings: at 1 µM
[10] = molecular target: T4, Serine/threonine-protein kinase Nek9 (Homo sapiens) (UniProt Q8TD19); settings: at 0.1 µM;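 note: reported value is the mean percent inhibition of NEK9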
T4 sequence (whole entry): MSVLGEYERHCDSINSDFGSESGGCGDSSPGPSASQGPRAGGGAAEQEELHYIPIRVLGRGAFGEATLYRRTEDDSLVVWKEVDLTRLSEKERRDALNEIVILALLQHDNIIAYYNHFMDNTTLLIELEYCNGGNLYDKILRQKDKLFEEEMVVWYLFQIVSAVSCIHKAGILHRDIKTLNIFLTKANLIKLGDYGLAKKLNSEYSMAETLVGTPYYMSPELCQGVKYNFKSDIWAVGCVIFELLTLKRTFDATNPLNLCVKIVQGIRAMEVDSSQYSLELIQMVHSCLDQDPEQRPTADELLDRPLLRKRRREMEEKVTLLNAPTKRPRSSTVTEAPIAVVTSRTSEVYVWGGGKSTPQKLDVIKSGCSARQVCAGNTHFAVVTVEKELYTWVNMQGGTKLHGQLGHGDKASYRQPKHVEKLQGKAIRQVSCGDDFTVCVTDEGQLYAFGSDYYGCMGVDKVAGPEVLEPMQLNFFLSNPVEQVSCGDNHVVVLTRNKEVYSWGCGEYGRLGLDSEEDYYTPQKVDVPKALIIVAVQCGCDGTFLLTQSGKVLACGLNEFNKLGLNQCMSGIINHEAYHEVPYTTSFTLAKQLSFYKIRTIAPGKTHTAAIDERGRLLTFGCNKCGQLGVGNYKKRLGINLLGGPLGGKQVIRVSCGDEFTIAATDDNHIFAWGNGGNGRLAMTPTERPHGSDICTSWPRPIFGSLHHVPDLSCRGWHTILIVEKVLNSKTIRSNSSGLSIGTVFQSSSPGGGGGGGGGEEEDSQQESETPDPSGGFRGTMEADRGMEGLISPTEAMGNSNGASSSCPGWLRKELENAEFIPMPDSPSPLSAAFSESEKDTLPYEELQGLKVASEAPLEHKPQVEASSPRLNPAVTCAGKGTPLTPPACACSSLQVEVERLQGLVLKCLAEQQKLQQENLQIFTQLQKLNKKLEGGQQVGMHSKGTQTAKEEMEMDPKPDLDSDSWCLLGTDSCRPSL

Serine/threonine-protein kinase Nek6 (Homo sapiens), sequence (Q9HC98 whole entry): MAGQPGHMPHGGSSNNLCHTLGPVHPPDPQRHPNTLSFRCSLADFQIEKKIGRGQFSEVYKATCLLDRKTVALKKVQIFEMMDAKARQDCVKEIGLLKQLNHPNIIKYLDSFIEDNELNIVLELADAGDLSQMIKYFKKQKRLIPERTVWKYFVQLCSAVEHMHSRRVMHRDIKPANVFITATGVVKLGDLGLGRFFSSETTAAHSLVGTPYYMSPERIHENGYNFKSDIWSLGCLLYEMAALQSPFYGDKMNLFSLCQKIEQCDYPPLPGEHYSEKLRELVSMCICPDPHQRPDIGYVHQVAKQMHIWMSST
Serine/threonine-protein kinase Nek7 (Homo sapiens), sequence (Q8TDX7 whole entry, looked up): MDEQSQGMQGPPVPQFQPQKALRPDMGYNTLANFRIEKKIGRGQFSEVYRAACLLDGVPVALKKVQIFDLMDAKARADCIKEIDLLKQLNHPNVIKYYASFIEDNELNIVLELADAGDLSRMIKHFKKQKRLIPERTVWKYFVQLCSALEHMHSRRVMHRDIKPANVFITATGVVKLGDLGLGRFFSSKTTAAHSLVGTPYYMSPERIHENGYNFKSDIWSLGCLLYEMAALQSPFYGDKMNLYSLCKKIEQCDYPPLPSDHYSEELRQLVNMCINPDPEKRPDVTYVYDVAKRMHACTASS

Structure (SMILES)	inhibition [1]	inhibition [2]	inhibition [3]	inhibition [4]	inhibition [5]	inhibition [6]	inhibition [7]	inhibition [8]	inhibition [9]	inhibition [10]
CN1CCN(CCCNc2nc3ccc(Oc4ccc(NC(=O)Nc5cc(C(F)(F)F)ccc5F)cc4)cc3[nH]2)CC1	-0.63%	1.41%	0.88%	0.71%	0.01%	3.67%	-2.03%	3.61%	0.94%	2.54%
NC(=O)c1cc(-c2ccncc2)cc(-c2ccccc2)c1N	14.9%	3.64%	3.27%	6.42%	6.13%	2.63%	-0.35%	4.53%	3.98%	9.48%
Nc1nccc(-c2c(-c3ccc(F)cc3)ncn2C2CCC(O)CC2)n1 (stereo not given)	-2.64%	-1.36%	0.03%	-2.37%	-3.67%	-4.15%	-1.66%	-2.24%	-4.78%	2.41%
O=C1Nc2ccccc2/C1=C/Nc1ccc(-n2cncn2)cc1	16.4%	2.46%	5.21%	4.4%	4.16%	4.59%	7.54%	5.44%	4.4%	5.79%
COc1ccc2cc(-c3c(-c4ccncc4)nc(-c4ccc(S(C)(=O)=O)cc4C)n3C)ccc2c1	7.25%	3.37%	4.4%	5.82%	4.5%	0.49%	4.51%	5.77%	4.57%	6.52%
O=C(Nc1ccc(Oc2ccc3[nH]c(NC(=O)c4ccccc4)nc3c2)cc1)Nc1cc(C(F)(F)F)ccc1F	3.04%	1.92%	2.89%	4.15%	3.11%	3.73%	1.7%	4.29%	4.36%	9.72%
C[C@@H](Oc1cc(-n2cnc3ccc(OCC4CCN(C)CC4)cc32)sc1C(N)=O)c1ccccc1Cl	7.27%	17.6%	54.1%	22.1%	64.9%	0.14%	0.47%	4.32%	9.78%	77.4%
COc1cc(N2CCN(C(C)C)CC2)ccc1Nc1nc(Nc2ccc(F)cc2C(=O)NC[C@@H](O)CO)c2cc[nH]c2n1	10.3%	2.75%	4.63%	5.32%	5.19%	1.82%	3.84%	5.49%	3.45%	2.99%
CCc1cccc(CC)c1/C=C/c1cncc(C(=O)NC)c1	3.78%	1.27%	1.92%	3.4%	3.05%	0.31%	0.68%	2.82%	2.39%	8.92%
COc1ccc(C2=C(N3CCc4ccccc43)C(=O)NC2=O)cc1	19.1%	2.77%	5.54%	5.3%	6.47%	2.74%	1.65%	3.11%	3.74%	11.3%
NS(=O)(=O)c1ccc(Nc2cc(-c3ccc(O)c(F)c3)n[nH]2)cc1	-0.51%	-0.93%	-1.21%	-3.94%	-3.05%	-4.94%	-2.21%	-0.59%	-3.23%	5.12%
C[C@@H](Oc1cc(-n2cnc3ccc(OC4CCN(C)CC4)cc32)sc1C(N)=O)c1ccccc1Cl	6.16%	9.13%	38.1%	10.1%	39.5%	-0.34%	2.21%	3.24%	8.62%	62%
CN(C)CCCNc1nccc(-c2c(-c3ccc(F)cc3)nn3cc(C(F)(F)F)ccc23)n1	1.28%	2.23%	4.09%	1.87%	1.49%	1.82%	-1.46%	2.85%	1.37%	5.9%
NC(=O)Cc1ccccc1Oc1nccc(-c2c(-c3ccc(F)cc3)ncn2C2CCNCC2)n1	0.67%	1.64%	4.11%	2.13%	4.35%	0.28%	1.26%	3.21%	2.73%	10.9%
Fc1ccc(-c2c(-c3ccncc3)nc3n2CCS3)cc1	5.11%	2.32%	3.2%	2.33%	2.6%	-0.57%	0.48%	3.63%	2.47%	5.56%
NCc1ccc(-n2c(-c3nonc3N)nc3cnccc32)cc1	11.4%	3.18%	3.48%	6.17%	7.8%	3.51%	3.42%	7.27%	7.6%	2.32%
CN(C)c1ccc2c(c1)/C(=C/Nc1ccc(S(N)(=O)=O)cc1)C(=O)N2	23.1%	1.42%	2.38%	2.78%	3.05%	0.8%	2.13%	5.09%	3.01%	-1.19%
